Measured values from ChEMBL document CHEMBL3988442, “University of Dundee, Small-Polar-MMV Screening Library” (2021).
In all, about 48,000 compounds went through this assay and about 13,000 (27%) showed an effect of 50% or more. This is one part of the list.

system: Wolbachia pipientis; test: Anti-Wolbachia Cell-Based Screen; assay type: functional; design: scale not given: in the data most compounds retested in dose-response had high values; details: 5 µM

Structure (SMILES)	Percent Effect [%]
Oc1cc(-c2nccs2)nc(C2CCN(Cc3cccs3)CC2)n1	87.73
Cc1nnc(N2CCC(CCN(C)C)CC2)c(C#N)c1C	18.81
CC(C(=O)N1CCCN(Cc2ccc(C#N)cc2)CC1)n1ccnc1 (stereo not given)	-13.4
CCCNc1ncc(CN2C[C@H]3CC[C@@H]2CN(C2CCOCC2)C3)cn1	7.731
Cc1cc2c(cc1C)OC(C(=O)NCCNC(=O)C1CCCC1)C2 (stereo not given)	-3.964
O=C(Cc1ccc2c(c1)CCO2)N1CCCC1Cn1cccn1 (stereo not given)	102
CC(=O)N1CC[C@H]2OCC[C@@H](C(=O)Nc3cccnc3C)[C@@H]2C1	106.3
COC(=O)Cc1cccc(NC(=O)Cc2ccon2)c1	4.933
O=C1CC(NCc2ccncc2)CN1CCc1cccc(Cl)c1 (stereo not given)	73.7
CNC(=O)C1(N(C)CCc2ccccc2)Cc2ccccc2C1	30.02
O=C(Cc1ccc(O)c(F)c1)N1CCC2(CCNCC2)CC1	3.875
Cc1nc2scc(C)n2c1CNc1ccc(C(=O)O)cc1	1.868
CSCCc1n[nH]c2c1CN(S(=O)(=O)c1c(C)nn(C)c1C)CC2	-3.086
COc1cccc2c1OCCCN(c1nc3c(c(=O)[nH]1)CCNCC3)C2	-4.298
CCCn1nc2c(cc1=O)CN(Cc1nc(CCOC)no1)CC2	3.931
CN(C)C(=O)N1CCN(Cc2ccccc2)[C@@H]2CS(=O)(=O)C[C@@H]21	-15.23
Cc1cncc(C2CCCN(C(=O)c3cccn3C)C2)n1 (stereo not given)	5.721
COc1ccc(CNc2n[nH]c(C)n2)cc1	96.08
CC(=O)N1CCN(c2ccc(Cl)nn2)C(=O)C1	106.1
O=C(c1ccncc1)N1C[C@@H]2CC[C@H](C1)N(C(=O)N1CCOCC1)C2	7.35
CCc1c(C(=O)N2CCC(CC(N)=O)CC2)cnn1C(C)(C)C	114.3
COc1ccc(CN2CCC3(CC2)NC(=O)CC3c2ccncc2)cc1.O=C(O)C(F)(F)F.O=C(O)C(F)(F)F (stereo not given)	4.952
CC(C)N1CCOCC2(CCCN(C(=O)c3cncn3C)C2)C1.O=C(O)C(F)(F)F (stereo not given)	-5.769
Cc1cccc(C(=O)Nc2cccc3c2C(=O)NC3)n1	-5.114
CN(C(=O)c1ccc(Cl)cc1)C1CCN(c2ccccn2)CC1	98.58
Cc1cnccc1NCCn1ccnc1C1CCOC1 (stereo not given)	-4.825
c1ccc2c(c1)CC(N1CCCN(Cc3cccc4nonc34)CC1)C2	-60.59
Cc1nc(CN2CCN(C(=O)CCc3ccco3)CC2)cs1	84.98
COC(=O)C(O)C1CCN(CCc2ccccn2)CC1 (stereo not given)	-11.11
FC(F)(F)c1ccnc(N2CCCN(C3CCOCC3)CC2)c1	-6.382
